Results on eleven molecules are retold here after PubChem BioAssay.

The structures appear in SMILES notation.

The experiment can be described thus: compound effects on hepatocellular carcinoma cell viability – HepG2, calcein-AM fluorescence, 48 h, basal, profiling panel (AID 1164). Also: test concentration not given here. The following applies: higher = more signal.
`COC(=O)C(CC#Cc1ccc2c(c1)[C@]1(C(=O)N2)[C@H](C(=O)NC[C@H](O)c2ccccc2)[C@H]2C(=O)O[C@H](c3ccccc3)[C@H](c3ccccc3)N2[C@@H]1c1ccccc1OCCO)C(=O)OC`: the z-score is -0.272.

In the case of `CN(C)CCCNC(=O)[C@@]1(Cc2ccccc2I)c2ccccc2C(=O)N(C2CCCCC2)[C@H]1c1ccc(CO)cc1`, the z-score was -5.11.

Turning to `CN1C(=O)C2C=CC(C(O)c3ccc(-c4ccccc4)s3)N(NC(=O)OC(C)(C)C)C2C1=O` (stereo unspecified), the z-score is -0.68.

Regarding `CCCNC(=O)[C@@]1(Sc2ccc(C)cc2)CC(=O)N(Cc2ccccc2Cl)[C@@H]1c1ccc(CO)cc1I`, the z-score was 1.01.

Turning to `CN(C)c1ccc(C(O)C2C=CC3C(=O)N(Cc4ccccc4)C(=O)C3N2n2cnnc2)cc1` (stereo unspecified), the z-score is 2.13.

Take `C[C@@H]1ON(c2ccccc2)[C@H](c2ccccc2)[C@H]1C(=O)O`: the z-score was -0.374.

For `O=C1[C@H]2C=C(I)[C@H](C[C@@H]2c2ccccc2)[C@@]12CO2`, the z-score is -0.382.

For `C=CCC(OC(C)=O)[C@@H]1[C@@H](N(Cc2ccc(-c3cccc(C(F)(F)F)c3)o2)C(=O)c2ccc(-c3ccccc3)cc2)c2cc(OCCCO)ccc2N1C(=O)c1ccc2ccccc2c1` (stereo partly specified), the z-score was 0.612.

Consider `O=C(NCc1ccc(F)cc1)[C@H]1C[C@H]2C(=O)N3CCC[C@H]3C(=O)N2[C@H]1c1ccc(O)cc1`, for which the z-score was -0.647.

Take `N#Cc1ccc(NN2C(C(O)C3CC=CCC3)C=CC3C(=O)N(c4ccccc4)C(=O)C32)cc1` (stereo unspecified): the z-score was 0.921.

With `CCCNC(=O)[C@@]1(c2ccc([N+](=O)[O-])cc2)CC(=O)N(C(C)C)[C@@H]1c1ccc(CO)cc1`, the z-score is -0.359.
